From PubChem
Hits are enriched below; roughly 11% of the tested compounds scored in any of these assays.
Pf growth 48h: P. falciparum growth inhibition at 48 hours (one generation); P. falciparum luciferase growth in erythrocytes, 48 h; Potency, µM (doses to about 28.7 µM), actives largely listed as inhibitors; actives 5.9% (n = 310,000); AID 504832
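In quantitative HTS format, infected erythrocytes bearing luciferase-reporter parasites were treated for a single generation at 37 C. Luminescence after adding detection reagent served as the growth measure.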
Pf growth 96h: inhibits malaria parasite growth, 96 h. P. falciparum luciferase reporter growth, 96 h. Potency, µM (top dose mostly 28.7 µM), usual class: inhibitors. actives 6.9% (n = 320,000). AID 504834
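Delayed-death screen, second-generation endpoint: infected erythrocytes, 2% hematocrit, 0.05% parasitemia final; 96 hours at 37 C, 5% CO2; luciferase detection reagent; luminescence decrease equals reduced growth.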
HCV inhibitor: inhibitors of hepatitis C virus infection; Huh7.5.1 HCVcc-Cre infection, luciferase reporter, 44 h; Potency, µM (titrated, usually from 41.8 µM), most hits filed as inhibitors; AID 651820; actives 3.4% (n = 340,000)
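1,000 cells/well; 4 h culture; + compound; + HCVcc-Cre (~0.5 moi); 44 h; luciferase substrate, RT 15 min; read 15 sec.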
AMA1 RON2 block: inhibitors of Plasmodium falciparum AMA1-RON2 interaction; Potency, µM (titrated, usually from 58.2 µM), usual class: inhibitors; actives 0.2% (n = 360,000); AlphaScreen AMA1-biotinylated RON2 peptide binding; note: nearly all actives have a fitted effect of over 45% in size
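AMA1 (3D7) with his tag at 25 nM final met compounds first, then biotinylated RON2 peptide at 25 nM; detection used donor plus acceptor beads, 10 µg/mL apiece, read by AlphaScreen after 30 min at room temperature.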
Each line names hits and unclear results; the compound was inactive in the other large screens. Calls come from the whole dose curve; as a rule, active = well fitted curve in the direction sought with a large enough effect; inconclusive = small, poorly fitted or top-dose-only effect, or another doubt; inactive = no such curve, though single readings can be large; an effect the other way counts as inactive or inconclusive.

O=C(COC(=O)CCC(=O)c1ccccc1)Nc1nnc(-c2ccccc2)o1	Pf growth 48h inconclusive
Cc1ccc(S(=O)(=O)N2CCN(C(=O)CCOc3ccccc3C)CC2)cc1C	Pf growth 48h inconclusive, Pf growth 96h inconclusive
Cc1oc(-c2cccc(Cl)c2)nc1CN1CCC(C(=O)NCCCN2CCCC2=O)CC1	Pf growth 96h 12µM (no result: Pf growth 48h)
Oc1ccc(Nc2ccc3ccccc3c2)cc1	AMA1 RON2 block 14.1µM (no result: Pf growth 48h, Pf growth 96h)
COc1cc2[nH]c(=S)n(Cc3ccc(C)cc3)c(=O)c2cc1OC	Pf growth 96h 10.4µM
C/C(=N\Nc1cc(C)nc(NCc2ccccc2)n1)c1cccc([N+](=O)[O-])c1	Pf growth 48h inconclusive, Pf growth 96h inconclusive, HCV inhibitor 2µM
CC1(C)C(=O)OC(c2cccs2)C(C)(C)C1=O (stereo not given)	Pf growth 96h 1.9µM
O=C(NNS(=O)(=O)c1ccc(Br)cc1)c1csnn1	none
COc1ccc(-c2nnc(SCC(=O)NC(C)C)n2CC2CCCO2)cc1OC (stereo not given)	Pf growth 96h 3.3µM
O=C(Cn1nc2ccccc2n1)N/N=C/c1ccc(F)cc1	none
COc1ccc(CCn2c(=N)c(C(=O)NCCN3CCOCC3)cc3c(=O)n4ccccc4nc32)cc1OC	Pf growth 48h inconclusive, Pf growth 96h inconclusive
COc1ccc(C(=O)C2CCCN(Cc3cccn3-c3cccnc3)C2)cc1OC (stereo not given)	Pf growth 48h inconclusive
O=C(CCc1ccccc1)NNC(=O)c1ccccc1Cl	Pf growth 48h inconclusive, Pf growth 96h 2.9µM
COc1ccc(S(=O)(=O)N2CCCCC2)cc1NC(=O)CCNC(=O)c1ccco1	Pf growth 48h 9.3µM, Pf growth 96h inconclusive
CC(C)(C)c1ccc(C(=O)Nc2ccc(O)c3c(=O)cc(-c4ccccc4Cl)oc23)cc1	Pf growth 48h inconclusive, Pf growth 96h inconclusive
CNC(=S)Nc1cc2oc3ccccc3c2cc1OC	HCV inhibitor 11µM
CC1(C(=O)N2CCC(CO)(Cc3cccc(C(F)(F)F)c3)CC2)CC1	Pf growth 96h 17µM
CCOC(=O)C1=C(C)N(CCCC(=O)O)C(=O)NC1C(CC)CC (stereo not given)	HCV inhibitor inconclusive (no result: Pf growth 48h, Pf growth 96h)
COc1ccc(CN(C)CC(O)COC(c2ccccc2)c2ccccc2)c(OC)c1OC (stereo not given)	Pf growth 48h 10µM, Pf growth 96h inconclusive, HCV inhibitor 16µM
Cc1ccc(Cn2c(=N)c(C(=O)NCC3CCCO3)cc3c(=O)n4ccccc4nc32)cc1 (stereo not given)	Pf growth 48h inconclusive, Pf growth 96h inconclusive, HCV inhibitor inconclusive
COc1ccc(S(=O)(=O)N2CCCCC2)cc1NC(=O)c1ccc(Cl)nc1	Pf growth 48h 15µM, Pf growth 96h inconclusive
Cc1ccc(NC(=O)CN2CCC(NC(=O)C3CCCCC3)CC2)c(Br)c1	Pf growth 96h 11.7µM
Cn1c(N)c(C(=O)COC(=O)C2(c3ccccc3F)CCCC2)c(=O)n(C)c1=O	none
COc1cc(S(=O)(=O)N2CCCCC2)ccc1NC(=O)c1ccc(F)cc1	Pf growth 96h 10.4µM
COC(CNc1nc(SC)nc2sc3c(c12)CCN(C)C3)OC	Pf growth 48h inconclusive, Pf growth 96h 5.2µM
COc1ccc(/C=C/C2=CCN(C)CC2)cc1	none
CC(=C/c1ccccc1)/C=N/n1c(-c2ccncc2)n[nH]c1=S	Pf growth 96h inconclusive
COC(=O)c1cc(S(=O)(=O)N2CCCC2=O)c(Cl)cc1Cl	Pf growth 48h inconclusive, Pf growth 96h 10µM
Cc1cc(NC(=O)CCC(=O)N(CC(=O)NC2CCCC2)c2ccccc2)no1	Pf growth 48h inconclusive, Pf growth 96h 15µM
CC(C)c1ccc(N2C(=NC(=O)C3CCCO3)SC3CS(=O)(=O)CC32)cc1 (stereo not given)	none
COc1ccc(C=O)c2[nH]c3c(Cl)ncnc3c12	Pf growth 48h inconclusive, Pf growth 96h inconclusive
O=C(Nc1cccc(Cl)c1)Nc1cccc(Cl)c1	Pf growth 48h 3.7µM
Cc1ccc2nc(-c3ccccn3)c(N)n2c1	none (no result: Pf growth 48h, Pf growth 96h, HCV inhibitor)
CC(CCN1CCC(n2nccc2NC(=O)c2ccccc2Cl)CC1)c1ccccc1 (stereo not given)	none
O=C1C2C(c3ccccc3)C=CC(c3ccccc3)C2C(=O)N1c1ccccn1 (stereo not given)	Pf growth 96h 1.31µM
CCCNc1c(NC(=O)c2cccs2)c(=O)oc2ccccc12	none
COc1ccc(C(=O)CN2C(=O)NC3(CCCc4ccccc43)C2=O)cc1 (stereo not given)	Pf growth 48h inconclusive, Pf growth 96h 10µM
Cc1ccc(C(=O)N2CC3(C(C)C)CN(C(=O)c4ccc(C)cc4)CC(C(C)C)(C2)C3=O)cc1	Pf growth 96h 9.3µM (no result: Pf growth 48h)
COc1cccc(C(=O)Nc2cc3c(cc2N2CCCC2)n(C)c(=O)n3C)c1	Pf growth 96h 12µM, HCV inhibitor inconclusive
O=C(CN1CCCCCC1)Nc1ccccc1C(=O)Nc1ccccc1	Pf growth 48h inconclusive, HCV inhibitor inconclusive
CCCOc1ccc(C(C)=O)cc1CN1CCOCC1	none
Cc1ccc(S(=O)(=O)NNC(=O)C(O)(c2ccccc2)c2ccccc2)cc1	Pf growth 96h 2.1µM
O=[N+]([O-])c1ccc(Oc2cccc(F)c2)c2ccncc12	Pf growth 48h inconclusive, HCV inhibitor 3.98µM (no result: Pf growth 96h)
O=S(=O)(C/C(=C/CO)S(=O)(=O)c1ccccc1)c1ccccc1	Pf growth 48h inconclusive, Pf growth 96h inconclusive, HCV inhibitor 10µM
Cc1cccc(C)c1OCC1CNC(=O)O1 (stereo not given)	none
C=C1SC(=Nc2ccccc2Cl)N(C(=O)c2sc3ccccc3c2Cl)C12CCCCC2	Pf growth 48h 5.86µM, Pf growth 96h inconclusive (no result: HCV inhibitor, AMA1 RON2 block)
COC(=O)c1cc2oc(C)cc2n1CC(=O)Nc1ccc(OC)c(OC)c1OC	Pf growth 48h 1.7µM, Pf growth 96h inconclusive (no result: HCV inhibitor, AMA1 RON2 block)
CCOC(=O)c1sc(Nc2nc3cc4c(cc3s2)OCO4)cc1C	Pf growth 48h 8.3µM, Pf growth 96h 9.3µM, HCV inhibitor inconclusive
COc1ccc(S(=O)(=O)N2CCC3CC2c2cc(N4CCOCC4)ccc23)cc1 (stereo not given)	none (no result: Pf growth 48h, Pf growth 96h)
COc1ccc(-c2csc3ncnc(N4CCN(c5ccccc5Cl)CC4)c23)cc1	Pf growth 48h inconclusive, Pf growth 96h inconclusive, HCV inhibitor inconclusive
CS(=O)(=O)N1N=C(c2cccs2)CC1c1ccc(Cl)o1 (stereo not given)	none
CCCNNC(=O)C(O)(c1ccccc1)c1ccccc1	Pf growth 96h 10µM
